# From PubChem BioAssay AID623911 (Vanderbilt High Throughput Screening Facility, 2012)
# About 770 (37%) of roughly 2,100 compounds were called active. The list shows a part of the results. A number with no mark means an inactive call.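 How the source made its calls: active means by-eye trace score of 1 for enhancers or -1 for inhibitors, so actives lie on both sides (some results past the limit were not filed as active); inactive means score 0, or 3 fluorescent, or 4 baseline rise.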
# Target: G protein-activated inward rectifier potassium channel 2 (Homo sapiens) + G protein-activated inward rectifier potassium channel 1 (Homo sapiens) (UniProt P48051+P48549)
# Sequence (P48051 whole entry, looked up): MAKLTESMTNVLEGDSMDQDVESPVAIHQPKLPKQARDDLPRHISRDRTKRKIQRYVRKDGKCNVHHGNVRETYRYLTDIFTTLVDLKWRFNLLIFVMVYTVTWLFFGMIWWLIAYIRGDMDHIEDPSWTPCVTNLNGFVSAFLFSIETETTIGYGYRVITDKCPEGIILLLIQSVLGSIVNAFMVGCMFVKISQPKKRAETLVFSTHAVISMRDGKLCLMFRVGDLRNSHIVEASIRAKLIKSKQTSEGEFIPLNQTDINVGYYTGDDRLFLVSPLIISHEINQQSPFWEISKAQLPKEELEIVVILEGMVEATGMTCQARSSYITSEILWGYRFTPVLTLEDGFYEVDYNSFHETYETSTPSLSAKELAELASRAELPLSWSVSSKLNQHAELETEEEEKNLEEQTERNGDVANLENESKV
# Sequence (P48549 whole entry, looked up): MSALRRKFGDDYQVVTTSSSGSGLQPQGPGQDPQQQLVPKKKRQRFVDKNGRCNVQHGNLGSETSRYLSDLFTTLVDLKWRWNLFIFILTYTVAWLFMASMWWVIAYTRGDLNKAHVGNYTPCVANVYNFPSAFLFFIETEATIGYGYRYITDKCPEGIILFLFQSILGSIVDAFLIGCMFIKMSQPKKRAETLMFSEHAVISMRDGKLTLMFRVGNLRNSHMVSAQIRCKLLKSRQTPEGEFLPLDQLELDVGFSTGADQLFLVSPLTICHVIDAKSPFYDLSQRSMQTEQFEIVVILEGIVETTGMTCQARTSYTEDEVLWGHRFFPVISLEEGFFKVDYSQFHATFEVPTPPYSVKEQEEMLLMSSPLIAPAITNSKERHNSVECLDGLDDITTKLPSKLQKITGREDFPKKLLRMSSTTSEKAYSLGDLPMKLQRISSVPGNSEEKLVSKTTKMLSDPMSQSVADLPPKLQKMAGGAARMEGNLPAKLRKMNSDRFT
# Assay: GIRK1/2 thallium flux modulators, retest, confirmation, cell-based, HEK293 rmGlu8/hGIRK1/2, FluoZin-2 (AID 623911)
# Settings: HEK293 rmGlu8/hGIRK1/2, thallium flux FluoZin-2; actives lie on both sides; glutamate co-added at its EC20 level
row,Structure (SMILES),manual score
1,CCC(=O)N1CCN(c2ccccc2NC(=O)COc2cccc(C)c2)CC1,-1 (active)
2,O=C(Nc1ccccc1)Nc1nccs1,1 (active)
3,Cc1oc(-c2ccccc2)nc1CS(=O)CC(=O)O (stereo unspecified),1 (active)
4,CCn1c(=O)cc(OCC(=O)Nc2cccc(C)n2)c2ccccc21,0
5,O=C(CN1C(=O)/C(=C/c2ccccc2F)Oc2ccccc21)N1CCN(c2ccccn2)CC1,0
6,O=C1CC(N2CCN(c3nc4ccccc4s3)CC2)C(=O)N1c1ccc(F)cc1 (stereo unspecified),0
7,COc1cc(NC(=O)CCn2c(=O)[nH]c3ccsc3c2=O)cc(OC)c1,0
8,O=c1c2cc(Cl)ccc2[nH]c(=S)n1Cc1ccco1,1 (active)
9,CC(C)(C)C(=O)NC(=S)NNC(=O)c1sc2ccccc2c1Cl,1 (active)
10,Cc1ccc(C)c(C(=O)c2c(C)nc3sccn23)c1,-1 (active)
11,O=C(c1cnn2c(C(F)(F)F)cc(-c3cccs3)nc12)N1CCN(Cc2ccccc2)CC1,-0.5
12,COc1ccccc1C1=Nn2c(nnc2C2CCCCC2)SC1,-1 (active)
13,Cc1cnc(NC(=O)COc2ccccc2Cl)s1,0
14,COc1cccc(NC(=O)NCCCSC2CCCCC2)c1,1 (active)
15,O=C(Oc1c(Cl)cc(Cl)c2cccnc12)c1cccc([N+](=O)[O-])c1,1 (active)
16,O=C(CSCC(=O)N1CCCCC1)Nc1nc(-c2ccc(Cl)s2)cs1,0
17,CCOC(=O)C1CCN(C(=O)CN(c2ccc(Cl)c(C(F)(F)F)c2)S(C)(=O)=O)CC1,0
18,Cc1cc(C)c2nc(NC(=O)c3cc(C)on3)sc2c1,1 (active)
19,CCOC(=O)c1ccccc1NC(=O)CSc1nnc(COc2ccccc2C)n1C,-1 (active)
20,Cc1ccccc1C(=O)NC(=S)NCCc1ccccc1,0
21,O=C(c1ccc(COc2c(F)c(F)c(F)c(F)c2F)o1)N1CCN(Cc2ccc3c(c2)OCO3)CC1,0
22,CC(=O)C1=C(C)NC(SCc2ccc(C#N)cc2)=C(C#N)C1c1ccco1 (stereo unspecified),-1 (active)
23,Cn1c(CNc2nc3ccccc3n2CCN2CCCCC2)nc2ccccc21,-1 (active)

row,Structure (SMILES),manual score
1,N#Cc1nc(Cc2ccccc2)oc1NCCc1ccccc1,-0.5
2,CC(C)c1nc(=S)c2ccccc2[nH]1,1 (active)
3,CC(=O)c1cccc(NC(=S)NC(=O)c2cccc(C)c2)c1,0
4,Clc1ccccc1-c1nn2c(COc3ccccc3)nnc2s1,0
5,CCc1ccc(/C=C/C(=O)C2C(=O)c3ccccc3C2=O)cc1,1 (active)
6,Cc1ccc2cccc(NC(=S)NC(=O)c3ccnn3C)c2n1,0
7,C=CCN(CC=C)C(=S)NC(=O)/C=C/c1ccc(C)cc1,1 (active)
8,COc1cccc(-n2c(SCC(=O)NCCC3=CCCCC3)nc3n[nH]c(C)c3c2=N)c1,-0.5
9,Cc1cc(C)cc(NC(=O)Cn2cc3c(n2)CCCCC3)c1,1 (active)
10,CC(/C=N/n1c(C2CCCCC2)n[nH]c1=S)=C\c1ccccc1,0
11,CNc1nc(Cl)nc(NC(C)(C)C)n1,0
12,N#C/C(=C/C=C/c1ccccc1)C(=O)Nc1ccccc1,0
13,O=C(NC(Nc1nc2ccc([N+](=O)[O-])cc2s1)(C(F)(F)F)C(F)(F)F)c1ccccc1,1 (active)
14,O=C(CNC1CCCCCC1)Nc1ccc(N2CCCC2)cc1,0
15,CC1=CC(=O)OC1Cc1ccncc1 (stereo unspecified),0
16,CC1CCc2c(sc(NS(=O)(=O)c3ccccc3)c2C(=O)OC(C)C)C1 (stereo unspecified),0
17,Cc1cccc2c1nc(-c1ccccc1)n1cnnc21,0
18,O=C1c2ccccc2C(=O)N1Nc1ccccc1,0
19,Cn1cccc1/C=N/n1c(-c2ccc(C(C)(C)C)cc2)n[nH]c1=S,0
20,COc1cc(OC)c(-c2c3cc(O)c(=O)cc-3oc3cc(O)c(O)cc23)cc1OC,3
21,O=C(O/N=C\c1ccc(N2CCCCC2)c([N+](=O)[O-])c1)c1c(F)cccc1F,0
22,CCCCN(CCCC)C(=O)CSc1nnc2n(C)c(=O)c3c4c(sc3n12)CCCC4,-0.5
23,CCS(=O)(=O)Nc1ccc(-c2nnc(SCC(=O)c3ccc(NC(C)=O)c(OC)c3)o2)cc1,0

row,Structure (SMILES),manual score
1,Cc1ccccc1OCC(=O)NNC(=S)NC(=O)c1ccco1,1 (active)
2,COc1ccc(C(CCNCc2ccccc2F)c2ccc(F)cc2)cc1 (stereo unspecified),-1 (active)
3,CCCCCn1nc(-c2ccccc2)c2nc3ccccc3nc21,3
4,CCCCc1ccc(NC(=S)Nc2ccc(Cl)c(S(=O)(=O)N(C)C)c2)cc1,1 (active)
5,CCCn1cc(NC(=O)c2cc(-c3ccccc3)on2)cn1,1 (active)
6,Cc1cc2c(cc1C)NC(c1c(C)n(C)n(-c3ccccc3)c1=O)C1=C(CC(C)(C)CC1=O)N2 (stereo unspecified),3
7,NC1=NC2(CCCCC2)n2c(nc3ccccc32)N1,0
8,CCCCNC(=S)NC(=O)c1ccc(Cl)cc1Cl,1 (active)
9,CC(=O)C1=C(C)NC(SCC(=O)c2ccc(Cl)cc2Cl)=C(C#N)C1c1ccco1 (stereo unspecified),-1 (active)
10,CCCC(=O)NC(c1cccs1)c1cc([N+](=O)[O-])c2cccnc2c1O (stereo unspecified),0
11,CN1CCN(c2ccccc2NS(=O)(=O)c2ccc3c(c2)CCN3C(=O)C2CCC2)CC1,-1 (active)
12,Oc1[nH]c2ccccc2c1N=NC(=S)NCC1CCCO1 (stereo unspecified),0.5
13,Cc1sc2ncnc(N(C)Cc3cccs3)c2c1C,-1 (active)
14,CC/C(=N\NC(=S)Nc1cc(C)ccc1C)c1ccc(OC(F)F)cc1,0
15,CN(C(=S)NC(=O)CCCOc1ccc(Cl)cc1Cl)c1ccccc1,0
16,CCCCNC(=S)NC(=O)c1ccccc1Br,0.5
17,O=C(NC(=S)Nc1ccc(N2CCOCC2)cc1)c1cccc(Cl)c1,0.5
18,Cc1ccc(C)n1-c1ccc(-c2nnco2)cc1,0
19,Cc1cc(C)c(NC(=O)/C(=C/c2ccco2)c2ccccc2)c(C)c1,0
20,Cc1ccc(C)c(OCC(=O)Nc2nc3ccc([N+](=O)[O-])cc3s2)c1C,0
21,CCOC(=O)C1=C(C)NC2=C(C(=O)C(C(=O)OCC)C(c3ccccc3OC)C2)C1c1ccccn1 (stereo unspecified),0
22,CCOC(=O)C1CCCN(c2nc(C)nc3c2oc2ccccc23)C1 (stereo unspecified),-1 (active)
23,O=C(NC(=S)N1CCN(c2c(Cl)cccc2[N+](=O)[O-])CC1)c1cccs1,1 (active)

row,Structure (SMILES),manual score
1,COc1ccc(C2c3ccc4ccccc4c3Oc3ncn(CCN4CCOCC4)c(=N)c32)cc1 (stereo unspecified),-1 (active)
2,CCOc1ccc(-c2cc(C)n3nc(C(N)=O)cc3n2)cc1,0
3,CN(C)CCCNC(=O)c1ccc(-c2nc(-c3ccc(Cl)cc3)cs2)cc1,0
4,Cc1cc(C(F)(F)F)c2c(=O)[nH]c(=O)n(Cc3ccccc3)c2n1,0
5,CC(C)CC(=O)NC(=S)N(Cc1ccccc1)Cc1ccccc1,1 (active)
6,COc1cccc(CNc2nc3ccccc3n2CCN2CCCCC2)c1OC,-1 (active)
7,CCOC(=S)NC(=O)c1sc2ccccc2c1Cl,1 (active)
8,O=C(Nc1ccc(F)cc1)c1cccc2c1C(=O)N(Cc1ccccn1)C2,0
9,CCCCOC(=O)c1ccc(NC(=S)NC(=O)c2c(Cl)cnn2C)cc1,0
10,COc1cc(NC(=O)c2ccc(C)cc2)c(OC)cc1NC(=O)CN1CCCCC1,0
11,O=C(Nc1ccc(N2CCCCC2)c(Cl)c1)c1ncn[nH]1,0
12,S=C(Nc1cccc(Cl)c1)Nc1cccc2cnccc12,1 (active)
13,COC(=O)c1ccc(NC(=O)C23CC4CC(C2)CC(n2cncn2)(C4)C3)cc1,0
14,CC(C)(C)c1nnc(N/N=C/c2ccccc2)n(N)c1=O,0
15,O=C(CSc1ccc2ccccc2c1Br)Nc1cccc(S(=O)(=O)NC2=NCCCCC2)c1,0
16,Cc1ccccc1N=Nc1c(C)[nH]n(C(N)=S)c1=O,1 (active)
17,CC(C)(C)c1nn(-c2ccccc2)c2[nH]c(=O)c(CNCc3ccc4c(c3)OCO4)cc12,0
18,O=C(Nc1nnc(-c2ccccc2Cl)o1)c1ccc(S(=O)(=O)N2CCCCCC2)cc1,1 (active)
19,O=C(c1cc2nc(-c3ccccc3)cc(-c3ccccc3)n2n1)N1CCN(C(=O)c2ccco2)CC1,0
20,Cc1cccc(OCCn2c(=S)[nH]c3ccccc32)c1,0
21,CCOc1ccc(C(=O)NC(=S)N(Cc2ccccc2)Cc2ccccc2)cc1,1 (active)
22,COc1cc2c(C(=O)N3CCN(C4CCCCC4)CC3)cn(CC(C)C)c(=O)c2cc1OC,-1 (active)
23,CCCn1nnc(NC(=O)COc2ccc(C3CCCCC3)cc2)n1,0

row,Structure (SMILES),manual score
1,COc1ccc(S(=O)(=O)N(CCc2ccccc2)CC(=O)O)cc1,0
2,O=C(NC(=S)Nc1nc2ccccc2s1)c1ccco1,1 (active)
3,Cc1ccc(/C(O)=C2\C(=O)C(=O)N(c3cc(C)on3)C2c2cccc(Br)c2)cc1 (stereo unspecified),0
4,S=C(NCc1ccco1)Nc1ccc(Cl)c(Cl)c1,1 (active)
5,CN1C(=O)NC(c2ccccc2)C2=C1CN(Cc1ccccc1)C2=O (stereo unspecified),0
6,CCCCn1c(=S)[nH]c2c(oc3ccc(Cl)cc32)c1=O,1 (active)
7,Cc1cc(C)n(-c2ccc(C(=O)OCC(=O)Nc3ccc(Cl)c(S(=O)(=O)N(C)C)c3)cc2)n1,1 (active)
8,Cc1c(C(=O)O)sc2nc3n(c(=O)c12)CCC(C)CC3 (stereo unspecified),0
9,Cc1ccccc1NC1=C(Cl)C(=O)OC1OC(=O)c1ccco1 (stereo unspecified),0
10,Cc1cc(NC(=O)CSc2nc(C3CC3)nc3sc(C)c(C)c23)no1,1 (active)
11,O=S(=O)(Nc1cc(Sc2cccc3cccnc23)c(O)c2ccccc12)c1ccc(F)cc1,0
12,CN(c1ccccc1C(=O)Nc1ccccc1C(=O)NCc1ccco1)S(C)(=O)=O,0
13,S=c1[nH]nc(-c2ccco2)n1/N=C/c1cccc(Cl)c1Cl,0
14,O=C(Nc1ccc2[nH]c(=S)sc2c1)c1ccccc1,1 (active)
15,CC1CCCN(Cc2cccc(Oc3ccccc3)c2)C1 (stereo unspecified),0.5
16,COCCN=c1scc(-c2cccs2)n1/N=C/c1ccc(O)c(O)c1O,0
17,N#CCSc1nc2ccc(N3CCOCC3)cc2c(=O)n1CCc1ccccc1,0
18,Cc1ccc(C(=O)NNC(=S)NC(=O)COc2ccccc2)cc1,1 (active)
19,CCC1(C)OCC(Cn2c3ccccc3c3ccccc32)O1 (stereo unspecified),0
